Assay [1] is described as follows: qHTS profiling for inhibitors of Plasmodium falciparum proliferation (AID 504749). Further: nearly all actives have a fitted effect of over 60% in size. Further: potency means the concentration at half of the fitted maximal effect.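 On activity, negative = inhibition: 0% = DMSO vehicle and full inhibition = artemisinin control.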 The settings on record: P. falciparum in erythrocytes, SYBR Green DNA, 72 h, at 28.7 µM (top of the series). Put shortly:
(§1)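 Fluorescence of SYBR Green-bound parasite DNA, read at 485/535 nm, served as the growth measure. Infected erythrocytes were cultured with compound 72 h; artemisinin (0.29 uM) and DMSO wells defined the normalization range.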
On the technique in general: qHTS replaces the single test concentration by a dilution series.

Another assay relates to 3D7. The assay is described as above. The note with it: P. falciparum in erythrocytes, SYBR Green DNA, 72 h; series mostly up to 28.7 µM. Put shortly: as §1
A further assay concerns 7G8. The description is as above. The settings on record: P. falciparum in erythrocytes, SYBR Green DNA, 72 h; series mostly up to 28.7 µM. Put shortly: as §1
The subject of the next assay is AA1029. Described as above. The settings on record: P. falciparum in erythrocytes, SYBR Green DNA, 72 h; series mostly up to 28.7 µM. Put shortly:
as §1

For a further assay, the system named is AS120. The assay is described as above. The note with it: P. falciparum in erythrocytes, SYBR Green DNA, 72 h; series mostly up to 28.7 µM. Put shortly:
as §1

The subject of another assay is ATS189. The assay is described as above. The note with it: P. falciparum in erythrocytes, SYBR Green DNA, 72 h; series mostly up to 28.7 µM. Put shortly:
as §1

The subject of a further assay is ATS95. The assay is described as above. The settings on record: P. falciparum in erythrocytes, SYBR Green DNA, 72 h; series mostly up to 28.7 µM. Put shortly: as §1
The subject of the next assay is C2A. The assay is described as above. The note with it: P. falciparum in erythrocytes, SYBR Green DNA, 72 h; series mostly up to 28.7 µM. Put shortly:
as §1

Assay [2] in a line: qHTS drug screen for cell cycle checkpoint inhibitors in PARPi-resistant BRCA-mutant ovarian cancer cell lines. (AID 1963452; calls by dose curve). The note with it: PEO1/OlaR viability, CellTiter-Glo luminescence, 96 h, stronger effect = lower value. Put shortly: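 PEO1, PEO4 and PEO1/OlaR ovarian cancer cells, 600 per well, exposed 96 h at 37C to a dilution series. Viability read by CellTiter-Glo luminescence, normalized to DMSO and empty wells; activity summarized as Z-AUC.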

Assay [3] addresses Cytochrome P450 2D6 (Homo sapiens) (UniProt P10635). The experiment in a line: qHTS for inhibitors of CYP2D6 against the NCATS DSHEA and TCM libraries (AID 1919972). Further: on the % scale 0 is the no-effect control and ±100 the full control effect. The settings on record: CYP2D6 enzymatic inhibition, luminescence qHTS; series mostly up to 34.1 µM. Put shortly: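 qHTS, concentration–response format with most substances from 19.5 nM. CYP2D6 + pro-luciferin substrate, 15 min with compound, then 1x NADPH regen, 30–45 min RT dark. Glo detection 30 min, luminescence. Quinidine control.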

A short description of assay [4]: KB-3-1 P-gp reporter qHTS against the NCATS DSHEA and TCM libraries (AID 1919975). Further: 0% is about no effect. The note with it: KB-3-1 parental cells, CellTiter-Glo luminescence viability, 72 h; series mostly up to 26.1 µM. Put shortly: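 Cell viability by CellTiter-Glo luminescence following ~72 h compound exposure (concentration-response). Uses parental, non-P-gp-overexpressing KB-3-1 line, 500 cells/well in DMEM/10% FBS, attached ~4 h before dosing.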

Assay [5] is described as follows: qHTS Counterscreen for compound interference against the NCATS DSHEA and TCM libraries (AID 1919978).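 Further: compounds preincubated with 1 µM D-luciferin or buffer before detection reagent; % of control where 0% means no effect.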 The settings on record: firefly luciferase detection reagent interference, luminescence. Put shortly:
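With 1 uM D-luciferin or phosphate buffer only, compounds at final 19.5 nM–39.8 uM were incubated for 15 min at room temperature. Luciferase detection reagent was then added, and luminescence was measured after a further 30 min at room temperature.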

The nature of assay [6]: Dual reporter qHTS for agonist of Pregnane X Receptor (hPXR) against the NCATS DSHEA and TCM libraries: Fluorescence readout (AID 1920058). Further: 0% is about no effect. The settings on record: PXR dual reporter cells; series mostly up to 40 µM. Put shortly: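 Fluorescence read-out for cell viability: CellTiter-Fluor, 1 h at 37 °C, Ex/Em 405/540 nm. This followed ~24 h treatment of hPXR-Luc HepG2 cells with substances in agonist mode.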

Assay [7] concerns the target Nuclear receptor subfamily 1 group I member 2 (Homo sapiens) (UniProt O75469). Put plainly: Dual reporter qHTS for antagonist of Pregnane X Receptor (hPXR) against the NCATS DSHEA and TCM libraries: Luminescence Readout (AID 1920060).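 Further: HepG2 cells carrying hPXR luciferase reporter stimulated with rifampicin at 2 µM; 0% is about no effect.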 The settings on record: hPXR dual reporter cells, luciferase luminescence, antagonist mode; series mostly up to 40 µM. Put shortly:
(§2)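 hPXR-Luc HepG2 cells exposed 24 h at 37 C to compounds with 2 uM rifampicin in antagonist mode; luciferase luminescence measured by ONE-Glo, with CellTiter-Fluor viability read beforehand.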

The nature of assay [8]: Dual reporter qHTS for antagonist of Pregnane X Receptor (hPXR) against the NCATS DSHEA and TCM libraries: Fluorescence Readout (AID 1920061). Further: 0% is about no effect. The settings on record: PXR dual reporter cells, antagonist mode; series mostly up to 40 µM. Put shortly:
as §2

The mark [9] stands for this setting: measured here: PEO1 parental Z-AUC.

Results filed as inconclusive are left out. Active and inactive are the calls of the source. Unless noted, the call rests on the fitted dose curve; in most records, active means well fitted curve in the direction sought with a large enough effect; inconclusive means small, poorly fitted or top-dose-only effect, or another doubt; inactive means no such curve, though single readings can be large; an effect the other way counts as inactive or inconclusive.

Chain of Cytochrome P450 2D6 (Homo sapiens) (P10635 whole entry, looked up): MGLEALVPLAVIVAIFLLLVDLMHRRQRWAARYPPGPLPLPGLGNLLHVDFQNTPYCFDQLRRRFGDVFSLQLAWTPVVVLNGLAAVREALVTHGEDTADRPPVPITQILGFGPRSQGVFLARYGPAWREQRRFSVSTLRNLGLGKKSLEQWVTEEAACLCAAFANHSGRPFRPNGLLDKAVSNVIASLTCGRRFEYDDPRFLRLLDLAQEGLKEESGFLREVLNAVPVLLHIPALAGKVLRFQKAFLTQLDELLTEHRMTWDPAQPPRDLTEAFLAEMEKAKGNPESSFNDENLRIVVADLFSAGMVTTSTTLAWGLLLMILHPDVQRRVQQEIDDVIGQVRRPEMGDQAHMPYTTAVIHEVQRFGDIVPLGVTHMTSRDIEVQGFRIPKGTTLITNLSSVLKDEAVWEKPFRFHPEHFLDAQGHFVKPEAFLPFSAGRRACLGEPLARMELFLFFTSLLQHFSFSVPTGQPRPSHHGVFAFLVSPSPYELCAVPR
Chain of Nuclear receptor subfamily 1 group I member 2 (Homo sapiens) (O75469 whole entry, looked up): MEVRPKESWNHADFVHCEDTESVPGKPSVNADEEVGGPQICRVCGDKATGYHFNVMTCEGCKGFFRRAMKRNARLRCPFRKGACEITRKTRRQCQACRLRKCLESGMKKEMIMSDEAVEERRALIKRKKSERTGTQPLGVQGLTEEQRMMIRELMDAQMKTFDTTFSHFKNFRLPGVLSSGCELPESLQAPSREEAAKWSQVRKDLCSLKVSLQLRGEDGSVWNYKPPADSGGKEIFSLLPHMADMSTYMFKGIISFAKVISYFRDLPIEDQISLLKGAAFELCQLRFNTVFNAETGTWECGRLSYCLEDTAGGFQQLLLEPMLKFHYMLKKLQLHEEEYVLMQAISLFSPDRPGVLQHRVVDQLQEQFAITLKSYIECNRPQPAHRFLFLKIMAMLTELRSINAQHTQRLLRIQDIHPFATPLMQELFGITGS

On to `CCOC(=O)[C@H](CCc1ccccc1)N[C@@H](C)C(=O)N1C(=O)N(C)C[C@H]1C(=O)O`, for which the activity, negative = inhibition was 8.56% (inactive) in [1] (parasite line A) and 16.1% (inactive) in assay [1] (parasite line B). For the same compound, the Potency result in the assay with 3D7, in the assay with 7G8, in the assay on AA1029, with AS120, in the assay on ATS189 and in the assay on ATS95 was “inactive” each time. For the same compound, the Potency result in the assay with C2A is “inactive”.
As to `NC(=O)c1ncn([C@@H]2O[C@H](CO)[C@@H](O)[C@H]2O)n1`, the Z-AUC is -0.199 (inactive) in assay [2], -0.186 in assay [2] (setting [9]) and -0.149 in [2] (measured here: PEO4 Z-AUC).
Take `Nc1ncnc2c1ncn2[C@@H]1O[C@H](CO)[C@@H](O)[C@H]1O`: the Z-AUC was 0.682 (inactive) in assay [2], 0.71 in assay [2] (setting [9]) and 1.16 in [2] (measured here: PEO4 Z-AUC). Further, the activity, negative = inhibition in assay [1] (parasite line A) is 7.65% (inactive); in [1] (parasite line B), 2.17% (inactive). Besides, the Potency entry with 3D7, with 7G8, in the assay on AA1029, with AS120, with ATS189 and in the assay on ATS95 was “inactive” in each case. The Potency entry in the assay on C2A is “inactive”.
On to `CC1=C(C/C=C(\C)CCC[C@H](C)CCC[C@H](C)CCCC(C)C)C(=O)c2ccccc2C1=O`, for which the compound was classed as inactive in assay [3], in assay [4], in assay [6], in assay [7] and in assay [8]. The max response in assay [5] was -2.28% (inactive).
On to `C[C@H]1O[C@@H](n2cc(F)c(=O)[nH]c2=O)[C@H](O)[C@@H]1O`, for which the results for the Z-AUC in [2], in assay [2] (setting [9]) and in assay [2] (measured here: PEO4 Z-AUC) were 0.97 (inactive), 1.13 and 1.52, respectively. The activity, negative = inhibition is 3.03% (inactive) in [1] (parasite line A) and 4.84% (inactive) in assay [1] (parasite line B). Moreover, the Potency entry in the assay with 3D7, in the assay with 7G8, in the assay with AA1029, with AS120, with ATS189 and in the assay with ATS95 was “inactive” in each case. In the assay with C2A, the Potency result was “inactive”.
`CC(=O)OCC(=O)[C@@]1(O)CC[C@H]2[C@@H]3CCC4=CC(=O)CC[C@]4(C)[C@H]3C(=O)C[C@@]21C`: the Z-AUC in assay [2] was -1.11 (inactive); in assay [2] (setting [9]), -0.142; in [2] (measured here: PEO4 Z-AUC), -0.613.
With `CNCCC(Oc1ccc(C(F)(F)F)cc1)c1ccccc1` (configuration not stated), the activity, negative = inhibition in [1] (parasite line A) was -5.44% (inactive); in [1] (parasite line B), -9.25% (inactive). Also, the Potency entry in the assay on 3D7 is “inactive”. In the assay on 7G8, the Potency was 11.2 µM (active).
As to `Oc1cccc(O)c1`, the results for the activity, negative = inhibition in assay [1] (parasite line A) and in assay [1] (parasite line B) were 9.04% (inactive) and 15.9% (inactive), respectively. Moreover, the Potency entry in the assay on 3D7, in the assay on 7G8, in the assay with AA1029, with AS120, in the assay with ATS189 and with ATS95 was “inactive” each time. The Potency result in the assay on C2A is “inactive”.
`Cn1c(=O)c2c(ncn2CC2OCCO2)n(C)c1=O`: the figures for the Z-AUC in assay [2], in [2] (setting [9]) and in assay [2] (measured here: PEO4 Z-AUC) were -0.883 (inactive), -0.316 and 0.00528, respectively. Further, the activity, negative = inhibition is -11.9% (inactive) in assay [1] (parasite line A) and -9.38% (inactive) in assay [1] (parasite line B). The Potency entry with 3D7, in the assay with 7G8, in the assay with AA1029, with AS120, in the assay with ATS189 and with ATS95 was “inactive” each time. Also, in the assay with C2A, the Potency entry was “inactive”.
Consider `CN1CCC[C@@H]1Cc1c[nH]c2ccc(CCS(=O)(=O)c3ccccc3)cc12`, for which the activity, negative = inhibition in assay [1] (parasite line A) was -0.0666% (inactive); in assay [1] (parasite line B) it was -10.1% (inactive). Moreover, the Potency entry with 3D7 was “inactive”. For the same compound, the Potency in the assay on 7G8 is 6.31 µM (active).
Turning to `c1ccc(CN(CC2=NCCN2)c2ccccc2)cc1`, the activity, negative = inhibition in assay [1] (parasite line A) was -1.61% (inactive); in assay [1] (parasite line B) it was -1.95% (inactive). In addition, in the assay with 3D7, the Potency entry is “inactive”. In addition, the Potency in the assay on 7G8 was 4.47 µM (active).
In the case of `Nc1ccc(S(=O)(=O)Nc2ccccc2)cc1`, the activity, negative = inhibition was -9.52% (inactive) in assay [1] (parasite line A) and 11.6% (inactive) in assay [1] (parasite line B). For the same compound, the Potency entry in the assay with 3D7, in the assay with 7G8, in the assay with AA1029, in the assay with AS120, in the assay on ATS189 and in the assay with ATS95 was “inactive” in each case. In addition, the Potency entry in the assay with C2A is “inactive”.

Values taken from PubChem BioAssay (NCATS).
